Inconclusive results are not listed. A call without a number means that no potency is given here. Activity calls are given as the source filed them. The call rests on the fitted dose curve.
biological target: D(2) dopamine receptor (Homo sapiens) (UniProt P14416); test: Dopamine D2 receptor (DRD2) small molecule agonists, cell-based qHTS assay (AID 1963594); details: HEK293-DRD2 cAMP HTRF, agonist mode, 30 min; series mostly up to 92.4 µM; further: nearly all actives have a fitted effect of over 35% in size
Sequence (P14416 whole entry, looked up): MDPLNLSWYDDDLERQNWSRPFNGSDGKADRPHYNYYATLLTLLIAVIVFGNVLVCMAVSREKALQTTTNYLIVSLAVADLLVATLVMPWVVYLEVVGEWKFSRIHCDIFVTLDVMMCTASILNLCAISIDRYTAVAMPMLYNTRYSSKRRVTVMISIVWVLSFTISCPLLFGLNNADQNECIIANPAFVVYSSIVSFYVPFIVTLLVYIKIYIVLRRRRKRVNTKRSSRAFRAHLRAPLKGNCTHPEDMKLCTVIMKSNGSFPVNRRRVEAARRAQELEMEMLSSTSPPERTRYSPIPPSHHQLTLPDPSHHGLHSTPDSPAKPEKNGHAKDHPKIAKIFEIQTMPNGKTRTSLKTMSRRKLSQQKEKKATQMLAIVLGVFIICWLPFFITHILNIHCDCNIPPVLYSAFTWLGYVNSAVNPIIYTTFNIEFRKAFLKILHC
Excerpt: National Center for Advancing Translational Sciences [NCATS]
Division of Preclinical Innovation [DPI]
U.S. Environmental Protection Agency [EPA]
National Institutes of Environmental Health Sciences [NIEHS]
National Toxicology Program [NTP]
U.S. Food and Drug Administration [FDA]
DRD2 is the D2 subtype of the dopamine receptor, which is coupled to Gi subtype of G protein-coupled receptor. This G protein-coupled receptor inhibits adenylyl cyclase activity. The DRD2-HEK293 cell line stably expressing D2 dopamine receptor can be used for screening agonists and antagonists of interactions between D2 and its ligands. The Hek293-DRD2 cAMP assay is based on HTRF technology. It measures changes of cAMP accumulation in response to Gi coupled GPCR activation or inhibition.
Tox21 Assay Protocol Summary:
DRD2-Hek293 cells were dispensed at 600 cells/3uL/well in 1536-well white plates using a Multidrop Dispenser. After the assay plates were incubated at a 37 C/5% CO2 incubator for 24 h, 1 uL of Ro20-1724 at final concentration of 0.1 mM was transferred to the assay plate by a Flying Reagent Dispenser. Following Ro20-1724 addition, 23 nL of compound dissolved in DMSO, positive controls or DMSO only was added to the assay plates via Wako pintool station. The assay plates were incubated at room temperature for 10 min. Next, 1 uL of NKH477 at 200nM was added into the plates. After the assay plates were incubated at room temperature for an additional 30 min, 2.5 ul/well of cAMP-d2 and 2.5 ul/well of anti-cAMP-cryptate were added respectively into the assay plates using a Flying Reagent Dispenser. The plates were incubated at room temperature for 1 h. The fluorescence intensity in the plates was measured at 340 nm excitation and 665 & 620 nm emission by an Envision plate reader.

Structure (SMILES) | Potency | activation
C1CCNCC1 | inactive | –
CCNc1nc(NC(C)C(C)C)nc(SC)n1 (stereo not given) | inactive | –
CC1=C(C(=O)O)N2C(=O)[C@@H](N)[C@H]2SC1 | – | -15.4% [at 19 µM] (inactive)
CC(Cc1ccc(C(C)(C)C)cc1)CN1C[C@@H](C)O[C@@H](C)C1 (stereo not given in full) | inactive | –
COc1ccc(C=O)cc1O | inactive | –
Cc1cc(C2CC2)nc(Nc2ccccc2)n1 | inactive | –
CC(=O)[O-].CC(=O)[O-].CC(=O)[O-].[Cr+3] | inactive | –
c1ccc2nc(N3CCNCC3)ccc2c1 | inactive | –
CCCCCCCCCCCCN(C)C | inactive | –
FC(F)OC(F)(F)C(F)Cl (stereo not given) | inactive | –
O=C(O)c1ccccc1C(=O)Nc1cccc2ccccc12 | inactive | –
CC1(C)COP(Oc2ccccc2)OC1 | inactive | –
CCSC(=O)Cl | inactive | –
[O-][Cl+3]([O-])([O-])O | inactive | –
Clc1ccc(Oc2ccccc2)cc1 | inactive | –
COP(=S)(Oc1cc(Cl)c(Br)cc1Cl)c1ccccc1 (stereo not given) | inactive | –
N#CC(O)c1ccccc1 (stereo not given) | inactive | –
CC(=O)c1cc(C(C)(C)C)cc2c1CCC2(C)C | inactive | –
CN(C1CCCCC1)C1CCCCC1 | inactive | –
CNC(=O)CSP(=O)(OC)OC | inactive | –

Structure (SMILES) | Potency | activation
CCN[C@@H](C)Cc1ccccc1 | inactive | –
CCn1cc[n+](C)c1 (tested in a mixture with another compound) | inactive | –
COCC(C)N(C(=O)CCl)c1c(C)csc1C (stereo not given) | inactive | –
CCC1CCC(=O)O1 (stereo not given) | inactive | –
CNC(=O)Oc1cccc(N=CN(C)C)c1 | inactive | –
Cc1cccc(C)c1NC1=NCCCS1 | inactive | –
C#CC(O)(C=CCl)CC (stereo not given) | inactive | –
Oc1c(Br)c(Br)c(Br)c(Br)c1Br | inactive | –
CC(C)(C)C(=O)C(Oc1ccc(Cl)cc1)n1cncn1 (stereo not given) | inactive | –
C=CC[C@]1(O)CC[C@H]2[C@@H]3CCC4=CC(=O)CCC4=C3C=C[C@@]21C | inactive | –
O=NN(CCO)CCO | inactive | –
CCC(=O)c1ccc(Cl)cc1 | inactive | –
c1cc[c]([Hg][c]2ccccc2)cc1 | inactive | –
COC(=O)N(OC)c1ccccc1COc1ccn(-c2ccc(Cl)cc2)n1 | inactive | –
CCCCOC(=O)c1ccccc1N | inactive | –
O=NN1CCN(N=O)CC1 | inactive | –
CCOC(=O)Cc1ccccc1 | inactive | –
CC(C)CC#N | inactive | –
ClC(Cl)=C(c1ccc(Cl)cc1)c1ccccc1Cl | inactive | –
CCOc1ccc(C(C)(C)COCc2cccc(Oc3ccccc3)c2)cc1 | inactive | –

From PubChem BioAssay (Tox21)
